miR-122 inh: raises miR-122 sensor activity in Huh7 cells; Huh7 psiCHECK-miR122 Renilla luciferase sensor, 48 h; activation, % at 12.5 µM; 0.14% of 340,000 active; AID 623901;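 active means mean activation of 30% or more, with every replicate also reaching 30%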;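 further: 0% = median of neutral control wells and 100% = median of positive control wells; higher luciferase signal means stronger suppression of miR-122 activity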
* hit, by the source's call. Many of the other results were omitted from the sample, so hits are more common in it than they were.

SMILES | miR-122 inh
COc1ccc(S(=O)(=O)Nc2ccc3c(c2)CC(=O)N([C@H](C)CO)C[C@H](C)[C@H](CN(C)Cc2ccc(C(=O)Nc4ccccc4N)cc2)O3)cc1 | -212
C[C@@H]1CN([C@H](C)CO)C(=O)c2cc(-c3cccc(C#N)c3)cnc2O[C@H]1CN(C)C(=O)C1CCCCC1 | 4
CCCNC(=O)N(C)C[C@H]1Oc2ncc(/C=C/c3ccccc3)cc2C(=O)N([C@@H](C)CO)C[C@@H]1C | 0
O=C(COC(=O)c1ccccc1C(=O)c1ccc(Cl)c([N+](=O)[O-])c1)NC1CCCCCC1 | 63*
CC(=O)N(C)C[C@@H]1Oc2cc(C#CC3CCCCC3)ccc2S(=O)(=O)N([C@@H](C)CO)C[C@@H]1C | 3
C[C@H](CO)N1C[C@H](C)[C@H](CN(C)Cc2ccccn2)Oc2cc(-c3ccncc3)ccc2S1(=O)=O | 6
C/C=C/c1ccc2c(c1)O[C@@H](CN(C)C(=O)Cc1ccccn1)[C@H](C)CN([C@H](C)CO)S2(=O)=O | 2
CCCC(=O)Nc1ccc2c(c1)C(=O)N(C)C[C@H](OC)[C@H](C)CN(CCC)[C@H](C)CO2 | 0
CCCC#Cc1ccc2c(c1)O[C@H](CN(C)C(=O)c1ccccn1)[C@@H](C)CN([C@H](C)CO)S2(=O)=O | -128
COc1ccc(C#Cc2cnc3c(c2)C(=O)N([C@H](C)CO)C[C@H](C)[C@H](CN(C)CC2CCOCC2)O3)cc1 | -5
CO[C@@H]1CN(C)C(=O)c2cc(NS(=O)(=O)c3ccccc3)ccc2OC[C@@H](C)N(C)C[C@H]1C | -1
COc1ccccc1-[n+]1c(C)cc(/C=C2\Sc3ccccc3N2C)cc1C | 69*
COc1ccc(S(=O)(=O)N(C)C[C@@H]2Oc3cc(-c4cccc(F)c4)ccc3S(=O)(=O)N([C@H](C)CO)C[C@H]2C)cc1 | 39*
CC(C)CC#Cc1ccc2c(c1)O[C@H](CN(C)C(=O)NC1CCCC1)[C@@H](C)CN([C@H](C)CO)S2(=O)=O | -56
C[C@@H]1CN([C@@H](C)CO)C(=O)c2cc(/C=C/c3ccccc3)cnc2O[C@@H]1CN(C)C(=O)c1cccnc1 | 3
C[C@H](CO)N1C[C@H](C)[C@H](CN(C)C(=O)c2cccnc2)Oc2ncc(Br)cc2C1=O | 2
CCOc1ccc(S(=O)(=O)Nc2cc(C)ccn2)c2ccccc12 | -237
CC(=O)N(C)C[C@@H]1Oc2cc(C#C[C@H](C)O)ccc2S(=O)(=O)N([C@@H](C)CO)C[C@H]1C | 7
C[C@@H]1CN([C@@H](C)CO)C(=O)Cc2cc(NC(=O)C3CCCCC3)ccc2O[C@H]1CN(C)Cc1ccc(-c2ccccc2)cc1 | 33*
C[C@H](CO)N1C[C@H](C)[C@H](CN(C)Cc2ccc(F)cc2)Oc2cc(C#Cc3ccccn3)ccc2S1(=O)=O | 13
Cc1nnc(NC(=O)CSc2nc(C(C)C)nc3sc(C)c(C)c23)s1 | 55*
CO[C@@H]1CN(C)C(=O)c2cc(NC(=O)c3ccc(F)cc3)ccc2OC[C@H](C)N(C)C[C@H]1C | 1
C=CCNC(=O)c1ccccc1NC(=O)c1ccc(Cl)c(S(=O)(=O)Nc2cc(C)ccc2C)c1 | -102
CC(=O)N(C)C[C@@H]1Oc2cc(C#CC3CCCCC3)ccc2S(=O)(=O)N([C@H](C)CO)C[C@@H]1C | 1
COCC#Cc1ccc2c(c1)O[C@H](CN(C)C(=O)COC)[C@H](C)CN([C@@H](C)CO)S2(=O)=O | 13
SMILES | miR-122 inh
C[C@H]1CN([C@@H](C)CO)C(=O)c2cc(C#CCc3ccccc3)cnc2O[C@H]1CN(C)CC1CCOCC1 | -1
C[C@@H]1CN([C@@H](C)CO)C(=O)c2cc(-c3ccccc3)cnc2O[C@H]1CN(C)C(=O)Nc1ccc2c(c1)OCO2 | -8
COCC(=O)N(C)C[C@@H]1Oc2cc(-c3cncnc3)ccc2S(=O)(=O)N([C@H](C)CO)C[C@@H]1C | 0
C[C@@H]1CN([C@@H](C)CO)S(=O)(=O)c2ccc(C#C[C@@H](C)O)cc2O[C@H]1CN(C)CC1CCOCC1 | -43
C[C@H]1CN([C@@H](C)CO)C(=O)c2cccc(NC(=O)NC3CCCCC3)c2O[C@@H]1CN(C)Cc1ccc(C(F)(F)F)cc1 | -121
C[C@H](CO)N1C[C@H](C)[C@H](CN(C)C(=O)c2ccccn2)Oc2ncc(C#Cc3ccccc3)cc2C1=O | 3
C[C@H](O)C#Cc1cnc2c(c1)C(=O)N([C@H](C)CO)C[C@@H](C)[C@@H](CN(C)C(=O)CN(C)C)O2 | 3
COc1cccc(-c2cnc3c(c2)C(=O)N([C@H](C)CO)C[C@H](C)[C@H](CN(C)S(=O)(=O)c2ccc(F)cc2)O3)c1 | -16
O=C(C1CC1)N1C[C@H]2[C@@H](c3ccccc31)[C@H](CO)N2C(=O)c1ccccc1F | 33*
C[C@H]1CN([C@@H](C)CO)C(=O)c2cc(C3=CCCCC3)cnc2O[C@H]1CN(C)CC1CCOCC1 | -5
C/C=C/c1ccc2c(c1)O[C@H](CN(C)C(=O)c1cccnc1)[C@@H](C)CN([C@H](C)CO)S2(=O)=O | -5
Cc1ccc(S(=O)(=O)Nc2ccc3c(c2)C(=O)N([C@@H](C)CO)C[C@H](C)[C@H](CN(C)C(=O)Nc2ccc(F)cc2)OCCCC[C@@H](C)O3)cc1 | -94

Screens deposited in PubChem BioAssay by Broad Institute.
